In PubChem BioAssay AID2615 (Southern Research Specialized Biocontainment Screening …, 2010) one finds outcome and viability data, which are given here for one compound.

This experiment can be described thus: SV40 cytopathic effect inhibition and cytotoxicity, confirmation, SV40 T antigen inhibitor project, BSC cells (AID 2615). To be noted: BSC cells SV40 infection, CPE inhibition; viability, at 100 µM, stronger effect = lower value.

Activity calls are given as the source filed them. The rule behind the calls is not given here.

In general, viability refers to a read-out of living cells in per cent, often relative to untreated cells. `COc1ccc(CC2NCCc3cc(OC)c(OC)cc32)cc1OC` (configuration not stated): the call was inactive and the viability is 201%.
